Results taken from the supplement of paper PMC4466140.

Legend:
Test in all cases: SPOT peptide array binding signal intensity (averaged, normalized) (arbitrary units (background-subtracted, floor 0; scale differs between SH3 domains)); higher = stronger binding of the SH3 domain to the peptide
[1] = target: SpBzz1-D2
Procedure, shortened: (§1)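 SH3 domains from four yeast species were expressed as GST fusions in E. coli BL21(DE3) and purified on glutathione Sepharose. Each was incubated at 10 μg/ml overnight at 4°C in TBS-based blocking buffer on cellulose membranes bearing synthetic 15-mer peptides, in which serines replaced cysteines. Bound protein was detected with anti-GST antibody, an HRP anti-mouse secondary and luminol, then imaged and quantified with Genespotter. The binding signal is the normalized, background-subtracted spot intensity averaged over replicates, in arbitrary units that are not the same from one domain to another.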

[2] = target: SpCyk3
Procedure, shortened: as §1

[3] = target: SpHof1
Procedure, shortened: as §1

[4] = target: SpHof1-2
Procedure, shortened: as §1

[5] = target: SpHof1-3
Procedure, shortened: as §1

[6] = target: SpHse1
Procedure, shortened: as §1

[7] = target: SpLsb1
Procedure, shortened: as §1

[8] = target: SpLsb4
Procedure, shortened: as §1

[9] = target: SpMyo1
Procedure, shortened: as §1

[10] = target: SpNbp2
Procedure, shortened: as §1

[11] = target: SpPex13
Procedure, shortened: as §1

[12] = target: SpRvs167
Procedure, shortened: as §1

[13] = target: SpSla1-D1-D2
Procedure, shortened: as §1

[14] = target: SpSla1-D3
Procedure, shortened: as §1

[15] = target: AgAbp1
Procedure, shortened: as §1

[16] = target: AgBbc1
Procedure, shortened: as §1

[17] = target: AgBem1-D1
Procedure, shortened: as §1

[18] = target: AgBzz1-D1
Procedure, shortened: as §1

[19] = target: AgBzz1-D2
Procedure, shortened: as §1

[20] = target: AgCyk3
Procedure, shortened: as §1

[21] = target: AgFus1
Procedure, shortened: as §1

[22] = target: AgHof1
Procedure, shortened: as §1

[23] = target: AgHse1
Procedure, shortened: as §1

[24] = target: AgLsb1
Procedure, shortened: as §1

[25] = target: AgLsb4
Procedure, shortened: as §1

[26] = target: AgMyo5
Procedure, shortened: as §1

[27] = target: AgNbp2
Procedure, shortened: as §1

[28] = target: AgRvs167
Procedure, shortened: as §1

[29] = target: AgSho1
Procedure, shortened: as §1

[30] = target: AgSla1-D1-D2
Procedure, shortened: as §1

[31] = target: AgSla1-D3
Procedure, shortened: as §1

[32] = target: CaAbp1-D1
Procedure, shortened: as §1

[33] = target: CaAbp1-D2
Procedure, shortened: as §1

[34] = target: CaBbc1
Procedure, shortened: as §1

[35] = target: CaBem1-D1
Procedure, shortened: as §1

[36] = target: CaBzz1-D1
Procedure, shortened: as §1

[37] = target: CaBzz1-D2
Procedure, shortened: as §1

[38] = target: CaCyk3
Procedure, shortened: as §1

[39] = target: CaFus1
Procedure, shortened: as §1

[40] = target: CaHof1
Procedure, shortened: as §1

[41] = target: CaHse1
Procedure, shortened: as §1

[42] = target: CaLsb1
Procedure, shortened: as §1

[43] = target: CaLsb4
Procedure, shortened: as §1

[44] = target: CaMyo5
Procedure, shortened: as §1

[45] = target: CaNbp2
Procedure, shortened: as §1

[46] = target: CaRvs167
Procedure, shortened: as §1

[47] = target: CaRvs167-3
Procedure, shortened: as §1

[48] = target: CaSho1
Procedure, shortened: as §1

[49] = target: CaSla1-D1-D2
Procedure, shortened: as §1

[50] = target: CaSla1-D3
Procedure, shortened: as §1

[51] = target: ScAbp1
Procedure, shortened: as §1

[52] = target: ScBbc1
Procedure, shortened: as §1

[53] = target: ScBem1-D1
Procedure, shortened: as §1

[54] = target: ScBzz1-D1
Procedure, shortened: as §1

[55] = target: ScBzz1-D2
Procedure, shortened: as §1

[56] = target: ScCyk3
Procedure, shortened: as §1

[57] = target: ScFus1
Procedure, shortened: as §1

[58] = target: ScHof1
Procedure, shortened: as §1

[59] = target: ScHse1
Procedure, shortened: as §1

[60] = target: ScLsb1
Procedure, shortened: as §1

[61] = target: ScLsb2
Procedure, shortened: as §1

[62] = target: ScLsb3
Procedure, shortened: as §1

[63] = target: ScLsb4
Procedure, shortened: as §1

[64] = target: ScMyo3
Procedure, shortened: as §1

[65] = target: ScMyo5
Procedure, shortened: as §1

[66] = target: ScNbp2
Procedure, shortened: as §1

[67] = target: ScPex13
Procedure, shortened: as §1

[68] = target: ScRvs167
Procedure, shortened: as §1

[69] = target: ScSho1
Procedure, shortened: as §1

[70] = target: ScSla1-D1-D2
Procedure, shortened: as §1

[71] = target: ScSla1-D3
Procedure, shortened: as §1

[72] = target: SpAbp1-D1
Procedure, shortened: as §1

[73] = target: SpBbc1
Procedure, shortened: as §1

[74] = target: SpBzz1-D1
Procedure, shortened: as §1

TYNRTAFQIPGDQSI was tested, and the “SPOT peptide array binding signal intensity” value [1] was no more than 0, the “SPOT peptide array binding signal intensity” value [2] was no more than 0 and the “SPOT peptide array binding signal intensity” value [3] was 1.75. The “SPOT peptide array binding signal intensity” value [4] was 5.25, the “SPOT peptide array binding signal intensity” value [5] was 0.25 and the “SPOT peptide array binding signal intensity” value [6] was 50.2. For the same binder, the “SPOT peptide array binding signal intensity” value [7] was 17.5, the “SPOT peptide array binding signal intensity” value [8] was no more than 0 and the “SPOT peptide array binding signal intensity” value [9] was 2.75. For the same binder, the “SPOT peptide array binding signal intensity” value [10] was no more than 0, the “SPOT peptide array binding signal intensity” value [11] was no more than 0 and the “SPOT peptide array binding signal intensity” value [12] was 0.333. For the same binder, the “SPOT peptide array binding signal intensity” value [13] was no more than 0 and the “SPOT peptide array binding signal intensity” value [14] was no more than 0.

TKHKAPPPPPPTAET was tested, and the “SPOT peptide array binding signal intensity” value [15] was 1, the “SPOT peptide array binding signal intensity” value [16] was no more than 0 and the “SPOT peptide array binding signal intensity” value [17] was no more than 0. The “SPOT peptide array binding signal intensity” value [18] was 2000, the “SPOT peptide array binding signal intensity” value [19] was 338 and the “SPOT peptide array binding signal intensity” value [20] was no more than 0. For the same binder, the “SPOT peptide array binding signal intensity” value [21] was no more than 0, the “SPOT peptide array binding signal intensity” value [22] was no more than 0 and the “SPOT peptide array binding signal intensity” value [23] was 4. For the same binder, the “SPOT peptide array binding signal intensity” value [24] was no more than 0, the “SPOT peptide array binding signal intensity” value [25] was no more than 0 and the “SPOT peptide array binding signal intensity” value [26] was 21.8. For the same binder, the “SPOT peptide array binding signal intensity” value [27] was 39.5, the “SPOT peptide array binding signal intensity” value [28] was 4 and the “SPOT peptide array binding signal intensity” value [29] was no more than 0. For the same binder, the “SPOT peptide array binding signal intensity” value [30] was 3, the “SPOT peptide array binding signal intensity” value [31] was 774 and the “SPOT peptide array binding signal intensity” value [32] was 12. For the same binder, the “SPOT peptide array binding signal intensity” value [33] was no more than 0, the “SPOT peptide array binding signal intensity” value [34] was no more than 0 and the “SPOT peptide array binding signal intensity” value [35] was 42.5. The “SPOT peptide array binding signal intensity” value [36] was 4620, the “SPOT peptide array binding signal intensity” value [37] was 3490 and the “SPOT peptide array binding signal intensity” value [38] was 1. For the same binder, the “SPOT peptide array binding signal intensity” value [39] was 4.5, the “SPOT peptide array binding signal intensity” value [40] was 1 and the “SPOT peptide array binding signal intensity” value [41] was 5.5. For the same binder, the “SPOT peptide array binding signal intensity” value [42] was no more than 0, the “SPOT peptide array binding signal intensity” value [43] was no more than 0 and the “SPOT peptide array binding signal intensity” value [44] was 0.25. For the same binder, the “SPOT peptide array binding signal intensity” value [45] was no more than 0, the “SPOT peptide array binding signal intensity” value [46] was no more than 0 and the “SPOT peptide array binding signal intensity” value [47] was 4. The “SPOT peptide array binding signal intensity” value [48] was no more than 0, the “SPOT peptide array binding signal intensity” value [49] was 6.5 and the “SPOT peptide array binding signal intensity” value [50] was no more than 0. The “SPOT peptide array binding signal intensity” value [51] was 1.5, the “SPOT peptide array binding signal intensity” value [52] was no more than 0 and the “SPOT peptide array binding signal intensity” value [53] was 3. For the same binder, the “SPOT peptide array binding signal intensity” value [54] was 5910, the “SPOT peptide array binding signal intensity” value [55] was 5 and the “SPOT peptide array binding signal intensity” value [56] was no more than 0. The “SPOT peptide array binding signal intensity” value [57] was 18, the “SPOT peptide array binding signal intensity” value [58] was no more than 0 and the “SPOT peptide array binding signal intensity” value [59] was no more than 0. For the same binder, the “SPOT peptide array binding signal intensity” value [60] was 0.25, the “SPOT peptide array binding signal intensity” value [61] was no more than 0 and the “SPOT peptide array binding signal intensity” value [62] was no more than 0. For the same binder, the “SPOT peptide array binding signal intensity” value [63] was no more than 0, the “SPOT peptide array binding signal intensity” value [64] was 160 and the “SPOT peptide array binding signal intensity” value [65] was 112. For the same binder, the “SPOT peptide array binding signal intensity” value [66] was 3.5, the “SPOT peptide array binding signal intensity” value [67] was 0.75 and the “SPOT peptide array binding signal intensity” value [68] was 1.5. The “SPOT peptide array binding signal intensity” value [69] was 2.5, the “SPOT peptide array binding signal intensity” value [70] was no more than 0 and the “SPOT peptide array binding signal intensity” value [71] was 4. For the same binder, the “SPOT peptide array binding signal intensity” value [72] was no more than 0, the “SPOT peptide array binding signal intensity” value [73] was 2 and the “SPOT peptide array binding signal intensity” value [74] was 240. The “SPOT peptide array binding signal intensity” value [1] was 6.25, the “SPOT peptide array binding signal intensity” value [2] was 0.5 and the “SPOT peptide array binding signal intensity” value [3] was 1. For the same binder, the “SPOT peptide array binding signal intensity” value [4] was no more than 0, the “SPOT peptide array binding signal intensity” value [5] was no more than 0 and the “SPOT peptide array binding signal intensity” value [6] was no more than 0. For the same binder, the “SPOT peptide array binding signal intensity” value [7] was 0.5, the “SPOT peptide array binding signal intensity” value [8] was no more than 0 and the “SPOT peptide array binding signal intensity” value [9] was 215. For the same binder, the “SPOT peptide array binding signal intensity” value [10] was 14.5, the “SPOT peptide array binding signal intensity” value [11] was no more than 0 and the “SPOT peptide array binding signal intensity” value [12] was no more than 0. The “SPOT peptide array binding signal intensity” value [13] was 2 and the “SPOT peptide array binding signal intensity” value [14] was 1.
